{"source": "paper PMC5540273", "about": "(PLoS ONE, 2017);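 also: kd values determined as follow-up on hits from a single-replicate KINOMEscan panel screen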", "data": [{"tested_on": "PRKD3", "units": {"Kd": "µM"}, "values": [{"smiles": "COc1cccc(C2=C(Nc3cc(Cl)c(O)c(Cl)c3)C(=O)NC2=O)c1", "note": "[SB-390767]", "Kd": "> 10"}, {"smiles": "COc1ccc(Nc2nccc(N3CCC(NC(=O)c4cc5ccccc5s4)C3)n2)cc1", "note": "(centres unmarked) [GSK1379738]", "Kd": "> 10"}, {"smiles": "FC(F)(F)c1ccccc1-c1cc(-c2c[nH]nc2-c2ccccn2)ccn1", "note": "[GW679396]", "Kd": "> 10"}, {"smiles": "COc1ccc(Nc2nccc(-c3ccc(NC(=O)c4cc5cc(F)ccc5[nH]4)cc3)n2)cc1", "note": "[GSK1229496]", "Kd": "> 10"}, {"smiles": "CS(=O)(=O)CCNCc1nc(-c2ccc3ncnc(Nc4ccc(OCc5ccccc5)c(Cl)c4)c3c2)cs1.Cl", "note": "[GW582764]", "Kd": "> 10"}, {"smiles": "COC(=O)C(Cc1ccccc1)NC(=O)NC1CCN(c2ccnc(Nc3ccc(F)cc3)n2)C1", "note": "(centres unmarked) [GSK1379714]", "Kd": "> 10"}, {"smiles": "Cc1ccccc1-c1cc(-c2c[nH]nc2-c2ccccn2)ccn1", "note": "[GW680061]", "Kd": "> 10"}]}, {"tested_on": "PRKG2", "units": {"Kd": "µM"}, "values": [{"smiles": "CNc1cc(-c2ccc3c(N)n[nH]c3c2)nc(N)n1", "note": "[GSK2224810]", "Kd": 0.039}, {"smiles": "Cn1cncc1-c1cc2c(Nc3ccc(OCc4ccccc4)cc3)ncnc2cn1", "note": "[GW281179]", "Kd": 3.3}, {"smiles": "Cn1cnc2c(N)ncnc21", "note": "[SKF-97623]", "Kd": "> 10"}, {"smiles": "COc1ccc(Nc2nccc(N3CCC(NC(=O)C(C)c4ccc(Cl)cc4)C3)n2)cc1", "note": "(centres unmarked) [GSK1379735]", "Kd": "> 10"}, {"smiles": "Cn1cncc1C(=O)NC1CCN(c2ccnc(Nc3ccc(F)cc3)n2)C1", "note": "(centres unmarked) [GSK1379717]", "Kd": "> 10"}, {"smiles": "CNC(=O)c1ccc(C)c(-n2c(C)cc(OCc3ccc(F)cc3F)c(Br)c2=O)c1", "Kd": "> 10"}, {"smiles": "CC[C@@H]1CO[C@H](C(=O)Nc2ccccc2)CN1c1cc(-c2ccc3c(N)n[nH]c3c2)nc(NC)n1", "note": "[GSK2376236]", "Kd": 0.4}, {"smiles": "NS(=O)(=O)c1cccc(N/C=C2\\C(=O)Nc3ccc(S(=O)(=O)Cc4c(Cl)cccc4Cl)cc32)c1", "note": "[GSK398099]", "Kd": "> 10"}, {"smiles": "Cc1c(Cn2c(C)c(C)n3c(=O)cc(N4CCOCC4)nc23)cccc1C(F)(F)F", "note": "[GSK2328680]", "Kd": "> 10"}]}, {"tested_on": "RIOK1", "units": {"Kd": "µM"}, "values": [{"smiles": "CNc1cc(-c2ccc3c(N)n[nH]c3c2)nc(N)n1", "note": "[GSK2224810]", "Kd": 1.1}, {"smiles": "Nc1cccc(-c2ccc3c(N)n[nH]c3c2)n1", "note": "[GSK2192730]", "Kd": 0.39}, {"smiles": "O=C(Nc1n[nH]c2cc(-c3ccsc3)ccc12)C1CC1", "note": "[SB-732932]", "Kd": 0.18}, {"smiles": "CC(C)c1cc(-c2ccc3c(N)n[nH]c3c2)nc(N)n1", "note": "[GSK2250882]", "Kd": 0.58}]}]}
